Beta cell apopt = blocks beta cell apoptosis; INS-1E cytokine-induced death, ATP luminescence, 48 h; percent of positive-control rescue, neutral wells zero; protection from apoptosis, % (no concentration beside the values); actives 0.8% (n = 300,000); AID 435005;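 active = Every replicate reaches about 75%, or at least half do and their mean reaches it too, limit read from the data; inconclusive = At least half of replicates reach the limit but their mean does not; inactive = Under half of replicates reach the limit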;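 note: higher means more ATP so stronger rescue from cytokine killing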
Calb FLC = C. albicans growth modulation with fluconazole | C. albicans CaCi-2 (fluconazole-resistant clinical isolate) + fluconazole, Alamar Blue growth, 48 h | growth inhibition, % (concentration not given with the values) | actives 0.57% (n = 300,000);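 active = growth inhibition above about 58% in most replicates, limit read from the data, passing the limit was not always enough; inconclusive = exactly half the replicates above a set limit; inactive = most replicates below a set limit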;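 note: all wells also contain fluconazole at 8 µg/ml as a sub-toxic cotreatment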
697 NFkB inh = lowers PMA/ionomycin-induced NF-kB signal in 697 B cells; 697 B-cell NF-kB luciferase reporter, 16 h; inhibition, % at 4 µM; actives 0.33% (n = 330,000); AID 435022; in the data active = inhibition above about 35%
Shn3 inh set2 = inhibitors of Schnurri-3 3'UTR reporter in osteoblasts. actives 0.52% (n = 360,000). inhibition, % at 12.5 µM. AID 588674. Clone20 osteoblast Shn3 3'UTR firefly luciferase, 24 h;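 active = mean inhibition of at least 75% with every replicate also reaching 75%; inconclusive = mean inhibition at least 75% but some replicate below; inactive = mean inhibition below 75%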
Jurkat NFkB inh = lowers PMA/ionomycin-induced NF-kB signal in Jurkat cells | actives 0.53% (n = 330,000) | inhibition, % at 4 µM | PMA/ionomycin-induced NF-kB luciferase reporter, luminescence; in the data active = inhibition above about 50%
Jurkat NFkB conf = inhibitors of the PMA/ionomycin-induced NF-kB reporter in Jurkat cells, retest; shares compounds with Jurkat NFkB inh; actives 27% (n = 2,700); Jurkat NF-kB luciferase, 16 h; AID 435020; inhibition, % at 4 µM;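 active = inhibition reaching about 45% at 4 µM in either replicate, limit read from the data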
697 NFkB conf = inhibitors of the PMA/ionomycin-induced NF-kB reporter in 697 B cells, retest; shares compounds with 697 NFkB inh; 697 B-cell NF-kB luciferase, 16 h; inhibition, % at 4 µM; actives 35% (n = 2,000); in the data active = inhibition mostly above about 28%, no sharp cut-off; inactive = mostly below about 22%
Large screens that a line does not name were inactive (follow-up assays come after a bar, where shown). The list is not random: actives were taken first. Their share in the collection is about 2%.

O=C(NCCCN1CCCC1=O)C(=O)NCC1OCCN1S(=O)(=O)c1ccc(Cl)cc1 (stereo unspecified)	none
CCC(C)NC(=O)c1cc2cc3ccc(OC)cc3nc2s1 (stereo unspecified)	none (no result: Beta cell apopt) | Jurkat NFkB conf inactive | 697 NFkB conf inactive
O=C(CCNC(=O)c1ccc(Br)cc1)NC1CCCc2ccccc21 (stereo unspecified)	none | 697 NFkB conf inactive
COc1ccc2oc(=N)c(C(=O)Nc3ccccc3Cl)cc2c1	none | Jurkat NFkB conf inactive
CC(=O)Nc1nc(C)c(-c2csc(Nc3ccc(O)cc3)n2)s1	none (no result: Calb FLC)
CC(=O)c1ccc(NC(=O)Nc2ccc(Cl)cc2)cc1	none | Jurkat NFkB conf inactive
Cc1ccc(/C(N)=N/OC(=O)c2ccc(C)cc2Cl)cc1	none | Jurkat NFkB conf inactive | 697 NFkB conf inactive
COc1ccc2oc(C(=O)N3CCc4ccccc43)c(C)c2c1	none | Jurkat NFkB conf inactive | 697 NFkB conf inactive
Cc1cc(NNC(=O)Nc2cccc(Cl)c2)nc2c1c(C)nn2C	697 NFkB inh 58, Jurkat NFkB inh 53 (no result: Shn3 inh set2) | Jurkat NFkB conf 56 | 697 NFkB conf 56
COc1ccc2[nH]c3nc(SC(C)C)nnc3c2c1	none | 697 NFkB conf inactive
O=c1c2ccccc2cnn1-c1ccc2ccccc2c1	none | Jurkat NFkB conf inactive | 697 NFkB conf inactive
CCN1/C(=C/C=C/c2oc3ccc(-c4ccccc4)cc3[n+]2CC)Oc2ccc(-c3ccccc3)cc21	Beta cell apopt 111, Calb FLC 75, 697 NFkB inh 48, Shn3 inh set2 96, Jurkat NFkB inh 98 | Jurkat NFkB conf inactive | 697 NFkB conf inactive
c1cnc2ccc(-c3ccc4ncccc4c3)cc2c1	none | Jurkat NFkB conf inactive | 697 NFkB conf inactive
CC1=NN(C(N)=S)C(=O)C1N=Nc1cccc(Cl)c1C (stereo unspecified)	none
c1ccc2c(c1)Cn1c-2nc2ccccc21	none
c1cc2c(cc1C1=NNC(=NC3CC3)SC1)OCCO2	697 NFkB inh 57, Jurkat NFkB inh 60 | Jurkat NFkB conf 78 | 697 NFkB conf inactive
Cc1nc(NC(=O)c2csc3ccccc23)sc1C	none | Jurkat NFkB conf inactive
CCSc1cc(C)nc2c(-c3ccccc3)cnn12	none | Jurkat NFkB conf inactive | 697 NFkB conf inactive
CCC1(c2ccc(F)cc2)NC(=O)N(CC(=O)NCc2ccccc2Cl)C1=O (stereo unspecified)	none
N=c1c2c(-c3ccccc3)c(-c3ccccc3)n(Cc3ccco3)c2ncn1CCO	none
CCCN1C=CC(=C2C(=O)c3ccccc3C2=O)C=C1	697 NFkB inh 44, Jurkat NFkB inh 69 | Jurkat NFkB conf 75 | 697 NFkB conf inactive
COc1ccc(OC)c(N(CCN2C(=O)c3ccccc3C2=O)C(=O)C2CCC(=O)C2C)c1 (stereo unspecified)	none (no result: Beta cell apopt, Calb FLC, 697 NFkB inh, Jurkat NFkB inh)
C=C1/C=C(\C)[C@](C)(O)C[C@H](O)CC(=O)[C@H](O)[C@@H](O)[C@H](C)C[C@H](C)OC(=O)/C(C)=C/CC/C=C/[C@@H]2O[C@H]2C[C@H](C)C1	Beta cell apopt 92, 697 NFkB inh 37, Jurkat NFkB inh 57 (no result: Calb FLC, Shn3 inh set2) | Jurkat NFkB conf inactive | 697 NFkB conf inactive
CC(=O)c1ccc(NC(=O)NC2CCCCCCC2)cc1	none | Jurkat NFkB conf inactive
CC(=O)N1CC(C)Sc2ccc(S(=O)(=O)NC3CCCCC3C)cc21 (stereo unspecified)	none
CCOC(=O)c1c(C)[nH]c(C(C)=O)c1C	none
CCOc1ccc(-c2nc(-c3ccccc3C)no2)cc1	none (no result: Shn3 inh set2) | Jurkat NFkB conf inactive | 697 NFkB conf inactive
Cc1sc2ncnc(N3CCN(CCOc4ccc(Cl)cc4)CC3)c2c1C	Beta cell apopt 103, Calb FLC inconclusive, 697 NFkB inh 56, Shn3 inh set2 85, Jurkat NFkB inh 57 | Jurkat NFkB conf inactive | 697 NFkB conf 35
O=S1(=O)C=C(Sc2nc3ccccc3s2)c2ccccc21	Beta cell apopt 122, Jurkat NFkB inh 97 (no result: Shn3 inh set2) | Jurkat NFkB conf 92 | 697 NFkB conf inactive
CC(C)(C)Nc1ncnc2c1cnn2-c1ccccc1	none | Jurkat NFkB conf inactive
CCC(C)c1ccc(NC(=O)c2cccs2)cc1 (stereo unspecified)	none | Jurkat NFkB conf inactive | 697 NFkB conf inactive
Cc1cc(C2=NNC(=NC3CC3)SC2)c(C)n1-c1ccccc1F	697 NFkB inh 39, Shn3 inh set2 98, Jurkat NFkB inh 79 | Jurkat NFkB conf 74 | 697 NFkB conf 48
CCOC(=O)/C(C#N)=C\c1cc(C)n(-c2ccccc2)c1C	none | 697 NFkB conf inactive
COc1ccc(C(=O)O/N=C(\N)c2ccccc2)c(OC)c1	none (no result: Calb FLC) | 697 NFkB conf inactive
N/C(=N\OC(=O)c1ccc(Cl)cc1)c1ccn[nH]1	none | Jurkat NFkB conf inactive
O=C(Nc1nc(-c2nc3ccccc3s2)cs1)C1CC1	none | Jurkat NFkB conf inactive
Cc1cc(C)c2c(=O)n3c(nc2c1)C(C)NC(=O)c1cccnc1-3 (stereo unspecified)	none (no result: Beta cell apopt, Calb FLC, 697 NFkB inh, Jurkat NFkB inh)
Cc1cccc(/C(N)=N/OC(=O)c2ccc(Cl)cc2Cl)c1	none | Jurkat NFkB conf inactive | 697 NFkB conf inactive
O=[N+]([O-])c1ccc(N=NN(CCO)CCO)cc1	none
CCCCC[n+]1cccc2c3ccccc3ccc21	Beta cell apopt 110, 697 NFkB inh 60, Jurkat NFkB inh 52 | Jurkat NFkB conf inactive | 697 NFkB conf 42
CC(C)c1ccc(C(=O)NNC(=O)C2C3CCC(C3)C2C(=O)O)cc1 (stereo unspecified)	none (no result: Shn3 inh set2)
CCC(C)(C)c1ccc(Oc2cccc(C(=O)O)c2)cc1	none
COc1ccc(OC)c(-n2c(CNC3CCN(Cc4ccccc4)CC3)nc3ccccc3c2=O)c1	none
O=C(Nc1ccc2nc3n(c(=O)c2c1)CCCCC3)c1c(F)ccc([N+](=O)[O-])c1F	Beta cell apopt 105, Shn3 inh set2 99, Jurkat NFkB inh 73 | Jurkat NFkB conf inactive | 697 NFkB conf inactive
Cc1ccnc(NC(=O)c2sc3ccccc3c2Cl)c1	none | Jurkat NFkB conf inactive | 697 NFkB conf inactive
NC1=NC[C@H](Cc2ccc(O)cc2)N1CCCCC1CCCCC1	Beta cell apopt 102, 697 NFkB inh 41, Jurkat NFkB inh 79 | Jurkat NFkB conf 50 | 697 NFkB conf 40
O=C(Nc1nccs1)c1cc2c(s1)CCCCC2	none | 697 NFkB conf inactive
O=C(CCCN1C(=O)/C(=C/c2ccc(F)cc2)SC1=S)Nc1ccc(C(=O)O)cc1	none (no result: Beta cell apopt, Calb FLC, 697 NFkB inh, Jurkat NFkB inh)
Cc1c(-c2nc(N)nc(Nc3ccccc3F)n2)oc2ccccc12	none | Jurkat NFkB conf inactive
N/C(=N\OC(=O)c1ccc(Cl)cc1Cl)c1ccccc1	none | Jurkat NFkB conf inactive | 697 NFkB conf inactive
COc1ccc(-c2nc(-c3ccccn3)no2)cc1	Beta cell apopt 89, 697 NFkB inh 48, Shn3 inh set2 88, Jurkat NFkB inh 77 (no result: Calb FLC) | Jurkat NFkB conf 86 | 697 NFkB conf 39

Screening results (PubChem)
